{"source": "paper PMC4336329", "about": "(PLoS ONE, 2015)", "note": "The campaign covered roughly 310,000 compounds. About 14,000 (4.5%) showed an effect of 50% or more. The effect is printed as a negative number. Many of the other results were omitted from the sample, so strong results are more common in it than they were.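 Note: peak tail current of the secondary pulse compared with the same well before compound.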"}
{"target": "human ether-à-go-go-related gene (hERG) potassium channel (human, UniProt Q12809)", "sequence (Q12809 whole entry, looked up)": "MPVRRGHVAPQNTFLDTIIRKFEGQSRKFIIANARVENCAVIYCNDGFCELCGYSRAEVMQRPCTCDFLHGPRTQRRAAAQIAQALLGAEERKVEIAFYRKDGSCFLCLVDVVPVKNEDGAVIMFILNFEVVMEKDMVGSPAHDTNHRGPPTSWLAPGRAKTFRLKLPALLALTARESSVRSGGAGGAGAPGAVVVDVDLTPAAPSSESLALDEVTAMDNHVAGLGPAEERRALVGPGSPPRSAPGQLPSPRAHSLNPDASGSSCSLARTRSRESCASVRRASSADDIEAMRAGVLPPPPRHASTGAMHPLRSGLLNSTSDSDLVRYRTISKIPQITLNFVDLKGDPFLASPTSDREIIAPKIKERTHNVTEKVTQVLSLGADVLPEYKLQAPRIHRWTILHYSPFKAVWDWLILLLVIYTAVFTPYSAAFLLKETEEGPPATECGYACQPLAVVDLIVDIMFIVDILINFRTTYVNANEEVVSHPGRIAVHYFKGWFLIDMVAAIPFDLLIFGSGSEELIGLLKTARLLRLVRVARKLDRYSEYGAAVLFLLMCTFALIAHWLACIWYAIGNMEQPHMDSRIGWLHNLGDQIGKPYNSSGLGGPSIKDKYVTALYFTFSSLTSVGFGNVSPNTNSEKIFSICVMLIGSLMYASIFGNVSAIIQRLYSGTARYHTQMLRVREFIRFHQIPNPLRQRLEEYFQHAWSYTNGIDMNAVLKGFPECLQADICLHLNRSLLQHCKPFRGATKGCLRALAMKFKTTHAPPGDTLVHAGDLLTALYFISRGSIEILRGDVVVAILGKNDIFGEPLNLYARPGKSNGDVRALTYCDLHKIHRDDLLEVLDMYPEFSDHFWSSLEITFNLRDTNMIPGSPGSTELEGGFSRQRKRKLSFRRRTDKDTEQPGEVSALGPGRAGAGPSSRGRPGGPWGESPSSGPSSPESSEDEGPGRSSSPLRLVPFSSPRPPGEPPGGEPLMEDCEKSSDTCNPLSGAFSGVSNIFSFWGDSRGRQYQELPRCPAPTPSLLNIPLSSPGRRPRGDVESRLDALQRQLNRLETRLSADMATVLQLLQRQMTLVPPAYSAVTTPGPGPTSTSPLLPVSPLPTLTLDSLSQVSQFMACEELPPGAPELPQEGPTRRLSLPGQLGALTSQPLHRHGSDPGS", "assay": "primary screen, population patch clamp on CHO cells stably expressing hERG; higher = less effect of the substance", "units": {"hERG current change (%, negative = inhibition) at 10uM": "%"}}
{"molecule": "CC(C)Oc1ccc(Br)cc1C(=O)N/N=C/c1c[nH]c2ccccc12", "hERG current change (%, negative = inhibition) at 10uM": 16.2}
{"molecule": "COc1cc(/C=N/Nc2nc3ccccc3[nH]2)cc(OC)c1O", "hERG current change (%, negative = inhibition) at 10uM": -55.9}
{"molecule": "Nc1nc(-c2ccc3c(c2)CCC(=O)N3)cs1", "hERG current change (%, negative = inhibition) at 10uM": 16.5}
{"molecule": "CC(=O)c1ccc(OCCCC(=O)N2CCN(S(=O)(=O)c3ccc(C)cc3C)CC2)cc1", "hERG current change (%, negative = inhibition) at 10uM": -40.8}
{"molecule": "Cc1cc(C)c([C@@H]2C[C@H]3CN(C4CCCC4)C(=O)[C@]34CCCN24)c(-n2cccn2)c1", "hERG current change (%, negative = inhibition) at 10uM": -80.7}
{"molecule": "Cc1nonc1OCCN1CCN(c2ccccc2[N+](=O)[O-])CC1.Cl", "hERG current change (%, negative = inhibition) at 10uM": -37.2}
{"molecule": "Cc1ccc(Cn2c(C3CCCN3c3nc(C)cs3)nc3cc(C(F)(F)F)ccc32)cc1", "note": "(stereo not drawn)", "hERG current change (%, negative = inhibition) at 10uM": 0.159}
{"molecule": "O=C(NCCN1CCN(c2ccccc2Cl)CC1)Nc1ccccc1", "hERG current change (%, negative = inhibition) at 10uM": -34.1}
{"molecule": "CCOC(=O)Nc1ccc(C)cc1NC(=O)OCC", "hERG current change (%, negative = inhibition) at 10uM": 11.7}
{"molecule": "O=C1c2ccccc2C2NC(=O)C3(CCCCC3)N12", "note": "(stereo not drawn)", "hERG current change (%, negative = inhibition) at 10uM": 7.54}
{"molecule": "COc1ccccc1N1CCN(C(=O)c2c(-c3c(Cl)cccc3Cl)noc2C)CC1", "hERG current change (%, negative = inhibition) at 10uM": 2.17}
{"molecule": "Cc1ccc(NC(=O)CSCC(=O)Nc2cc(Cl)ccc2N2CCOCC2)cc1", "hERG current change (%, negative = inhibition) at 10uM": -14.8}
{"molecule": "O=c1c2c3c(sc2nc2n1N=C(c1cccs1)CS2)CCCC3", "hERG current change (%, negative = inhibition) at 10uM": 5.12}
{"molecule": "COc1ccccc1NC(=S)N/N=C1\\CC(C)(C)Oc2ccc(O)cc21", "hERG current change (%, negative = inhibition) at 10uM": 0.968}
{"molecule": "O=C(c1ccc2nc[nH]c2c1)N1CCN(c2cccc(C(F)(F)F)c2)CC1", "hERG current change (%, negative = inhibition) at 10uM": -11.4}
{"molecule": "CCOC(=O)CN1C(=O)/C(=C2\\SC(=S)N(NC(=O)c3cccnc3)C2=O)c2ccccc21", "hERG current change (%, negative = inhibition) at 10uM": 11.5}
{"molecule": "Cc1ccc(C(=O)c2coc3ccc(O)c(CN(C)C)c23)cc1.Cl", "hERG current change (%, negative = inhibition) at 10uM": -54.7}
{"molecule": "O=C(c1ccc(Cl)nc1)N1CCN(C/C=C/c2ccccc2)CC1", "hERG current change (%, negative = inhibition) at 10uM": -44.1}
{"molecule": "COc1cccc(NC(=O)c2cc([N+](=O)[O-])ccc2NC(=O)CNCC2CCCO2)c1", "note": "(stereo not drawn)", "hERG current change (%, negative = inhibition) at 10uM": -16.4}
{"molecule": "Cc1ccc(N2CCN(CC(O)COC3CCCCC3)CC2)cc1", "note": "(stereo not drawn)", "hERG current change (%, negative = inhibition) at 10uM": -56.1}
{"molecule": "CC(C)CCNc1nc(N2CCCC2)c2c(c1C#N)CCN(C)C2", "hERG current change (%, negative = inhibition) at 10uM": -58.5}
{"molecule": "CCC(=O)N1CCc2cc(S(=O)(=O)NC(CC(C)C)C(=O)N3CCc4ccccc43)ccc21", "note": "(stereo not drawn)", "hERG current change (%, negative = inhibition) at 10uM": -2.28}
{"molecule": "FC(F)(F)c1cccc(CNC2CCN(Cc3ccccc3)CC2)c1", "hERG current change (%, negative = inhibition) at 10uM": -28.3}
{"molecule": "Cc1nc2c(cc1C(=O)N/N=C/c1ccc([N+](=O)[O-])cc1)c(=O)n(C)c(=O)n2C", "hERG current change (%, negative = inhibition) at 10uM": -12}
